# Measured values: the supplement of paper PMC8728848
# The sample as a whole holds a higher share of the strongest signals than the screen did.
# B1: SJA (Sophora japonica) (protein)
# chain: FLGLFNSGGYSSSYQIVAVEFDTYINEWDPKTRHIGIDINSINSTKTVTWGWENGEVAIVLISYKAATETLTVSLTYPSSQTSYILSAAVDLKSILPEWVRIGF
# Key:
# Assay in all cases: glycan array binding signal (z-score within array); higher = stronger binding
# Details in all cases: glycan notation: IUPAC condensed, linker removed
# [1] = biological target: Fuc(a1-2)Gal(b1-3)GlcNAc(b1-3)[Neu5Ac(a2-6)Gal(b1-4)GlcNAc(b1-6)]Gal(b1-4)Glc
# In short: (§1)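 The binding signal is a Z-score computed within each array and averaged over linkers. Arrays of the same protein sequence at different concentrations or buffers were also averaged together. Data originate from 3228 arrays in the Consortium for Functional Glycomics database, kept only where the protein sequence was available.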
# [2] = biological target: Fuc(a1-2)Gal(b1-3)[Fuc(a1-4)]GlcNAc(b1-2)Man(a1-3)[Fuc(a1-2)Gal(b1-3)[Fuc(a1-4)]GlcNAc(b1-2)Man(a1-6)]Man(b1-4)GlcNAc(b1-4)[Fuc(a1-6)]GlcNAc(b1-4)[Fuc(a1-6)]GlcNAc
# In short: as §1
# [3] = biological target: Fuc(a1-2)[Gal(a1-3)]Gal(b1-3)GlcNAc(b1-2)Man(a1-3)[Fuc(a1-2)[Gal(a1-3)]Gal(b1-3)GlcNAc(b1-2)Man(a1-6)]Man(b1-4)GlcNAc(b1-4)GlcNAc
# In short: as §1
# [4] = biological target: Fuc(a1-2)[Gal(a1-3)]Gal(b1-4)GlcNAc
# In short: as §1
# [5] = biological target: Fuc(a1-2)[Gal(a1-3)]Gal(b1-4)GlcNAc(b1-2)Man(a1-3)[Fuc(a1-2)[Gal(a1-3)]Gal(b1-4)GlcNAc(b1-2)Man(a1-6)]Man(b1-4)GlcNAc(b1-4)GlcNAc
# In short: as §1
# [6] = biological target: Fuc(a1-2)[Gal(a1-3)]Gal(b1-4)GlcNAc(b1-3)GalNAc
# In short: as §1
# [7] = biological target: Fuc(a1-2)[Gal(a1-3)]Gal(b1-4)[Fuc(a1-3)]GlcNAc
# In short: as §1
# [8] = biological target: Fuc(a1-2)[GalNAc(a1-3)]Gal(b1-3)GalNAc(a1-3)[Fuc(a1-2)]Gal(b1-4)GlcNAc
# In short: as §1
# [9] = biological target: Fuc(a1-2)[GalNAc(a1-3)]Gal(b1-3)GalNAc(b1-3)Gal(a1-4)Gal(b1-4)Glc
# In short: as §1
# [10] = biological target: Fuc(a1-2)[GalNAc(a1-3)]Gal(b1-4)GlcNAc(b1-3)Gal(b1-4)GlcNAc(b1-3)Gal(b1-4)GlcNAc
# In short: as §1
# [11] = biological target: Fuc(a1-2)[GalNAc(a1-3)]Gal(b1-4)GlcNAc(b1-6)GalNAc
# In short: as §1
# [12] = biological target: Fuc(a1-3)[Gal(b1-4)]GlcNAc(b1-2)Man
# In short: as §1
# [13] = biological target: Fuc(a1-3)[Gal3S(b1-4)]GlcNAc6S
# In short: as §1
# Gal(a1-3)Gal(b1-4)Glc = biological target: Gal(a1-3)Gal(b1-4)Glc
# In short: as §1
# Gal(a1-4)Gal(b1-4)Glc = biological target: Gal(a1-4)Gal(b1-4)Glc
# In short: as §1
# [14] = biological target: Gal(b1-3)GlcNAc(a1-6)Gal(b1-4)GlcNAc
# In short: as §1
# [15] = biological target: Gal(b1-3)GlcNAc(b1-2)Man(a1-3)[Gal(b1-3)GlcNAc(b1-2)Man(a1-6)]Man(b1-4)GlcNAc(b1-4)[Fuc(a1-6)]GlcNAc
# In short: as §1
# [16] = biological target: Gal(b1-4)GlcNAc(b1-2)Man(a1-3)[Gal(b1-4)GlcNAc(b1-2)Man(a1-6)][GlcNAc(b1-4)]Man(b1-4)GlcNAc(b1-4)[Fuc(a1-6)]GlcNAc
# In short: as §1
# [17] = biological target: Gal(b1-4)GlcNAc(b1-2)Man(a1-6)Man(b1-4)GlcNAc(b1-4)GlcNAc
# In short: as §1
# [18] = biological target: Gal(b1-4)GlcNAc(b1-3)Gal(b1-4)GlcNAc
# In short: as §1
# [19] = biological target: Gal(b1-4)GlcNAc(b1-3)Gal(b1-4)GlcNAc(b1-3)Gal(b1-4)GlcNAc(b1-2)Man(a1-3)[Gal(b1-4)GlcNAc(b1-3)Gal(b1-4)GlcNAc(b1-3)Gal(b1-4)GlcNAc(b1-2)Man(a1-6)]Man(b1-4)GlcNAc(b1-4)GlcNAc
# In short: as §1
# [20] = biological target: Gal(b1-4)GlcNAc(b1-3)Gal(b1-4)GlcNAc(b1-3)Gal(b1-4)GlcNAc(b1-3)Gal(b1-4)GlcNAc(b1-3)Gal(b1-4)GlcNAc(b1-2)[Gal(b1-4)GlcNAc(b1-3)Gal(b1-4)GlcNAc(b1-3)Gal(b1-4)GlcNAc(b1-3)Gal(b1-4)GlcNAc(b1-3)Gal(b1-4)GlcNAc(b1-6)]Man(a1-6)[Gal(b1-4)GlcNAc(b1-3)Gal(b1-4)GlcNAc(b1-3)Gal(b1-4)GlcNAc(b1-3)Gal(b1-4)GlcNAc(b1-3)Gal(b1-4)GlcNAc(b1-2)Man(a1-3)]Man(b1-4)GlcNAc(b1-4)[Fuc(a1-6)]GlcNAc
# In short: as §1
# [21] = biological target: Gal(b1-4)GlcNAc(b1-6)GalNAc
# In short: as §1
# Gal3S4S(b1-4)GlcNAc = biological target: Gal3S4S(b1-4)GlcNAc
# In short: as §1
# [22] = biological target: GalNAc(a1-3)GalNAc(b1-3)Gal(a1-4)Gal(b1-4)GlcNAc
# In short: as §1
# [23] = biological target: GalNAc(b1-3)Gal(a1-4)Gal(b1-4)GlcNAc
# In short: as §1
# GalNAc(b1-4)GlcNAc = biological target: GalNAc(b1-4)GlcNAc
# In short: as §1
# [24] = biological target: GalNAc(b1-4)GlcNAc(b1-2)Man
# In short: as §1
# [25] = biological target: GalNAc(b1-4)GlcNAc(b1-3)GalNAc(b1-4)GlcNAc
# In short: as §1
# GalNAc(b1-4)GlcNAc6S = biological target: GalNAc(b1-4)GlcNAc6S
# In short: as §1
# GlcA(b1-6)Gal = biological target: GlcA(b1-6)Gal
# In short: as §1
# [26] = biological target: GlcNAc(a1-4)Gal(b1-4)GalNAc
# In short: as §1
# [27] = biological target: GlcNAc(a1-4)Gal(b1-4)GlcNAc(b1-3)Gal(b1-4)GlcNAc
# In short: as §1
# [28] = biological target: GlcNAc(b1-2)Gal(b1-3)GalNAc
# In short: as §1
# [29] = biological target: GlcNAc(b1-2)[GlcNAc(b1-6)]Man(a1-6)[GlcNAc(b1-2)Man(a1-3)]Man(b1-4)GlcNAc(b1-4)GlcNAc
# In short: as §1
# [30] = biological target: GlcNAc(b1-2)[GlcNAc(b1-6)]Man(a1-6)[GlcNAc(b1-2)Man(a1-3)]Man(b1-4)GlcNAc(b1-4)[Fuc(a1-6)]GlcNAc
# In short: as §1
# [31] = biological target: GlcNAc(b1-3)Gal(b1-4)GlcNAc
# In short: as §1
# [32] = biological target: GlcNAc(b1-3)Gal(b1-4)GlcNAc(b1-6)[Gal(b1-3)]GalNAc
# In short: as §1
# GlcNAc(b1-4)GlcNAc = biological target: GlcNAc(b1-4)GlcNAc
# In short: as §1
# [33] = biological target: Neu5Ac(a2-3)Gal(b1-3)GlcNAc
# In short: as §1
# [34] = biological target: Neu5Ac(a2-3)Gal(b1-3)[GlcNAc(b1-6)]GalNAc
# In short: as §1
# [35] = biological target: Neu5Ac(a2-3)Gal(b1-4)GlcNAc
# In short: as §1
# [36] = biological target: Neu5Ac(a2-3)Gal(b1-4)GlcNAc(b1-3)Gal(b1-4)GlcNAc(b1-2)Man(a1-3)[Neu5Ac(a2-3)Gal(b1-4)GlcNAc(b1-3)Gal(b1-4)GlcNAc(b1-2)Man(a1-6)]Man(b1-4)GlcNAc(b1-4)GlcNAc
# In short: as §1
# [37] = biological target: Neu5Ac(a2-3)Gal(b1-4)GlcNAc(b1-3)Gal(b1-4)GlcNAc(b1-3)Gal(b1-4)GlcNAc(b1-2)Man(a1-3)[Neu5Ac(a2-3)Gal(b1-4)GlcNAc(b1-3)Gal(b1-4)GlcNAc(b1-3)Gal(b1-4)GlcNAc(b1-2)Man(a1-6)]GalNAc
# In short: as §1
# [38] = biological target: Neu5Ac(a2-3)Gal(b1-4)[Fuc(a1-3)]GlcNAc(b1-6)[Neu5Ac(a2-3)Gal(b1-3)]GalNAc
# In short: as §1
# [39] = biological target: Neu5Ac(a2-6)Gal(b1-4)GlcNAc
# In short: as §1
# [40] = biological target: Neu5Ac(a2-6)Gal(b1-4)GlcNAc(b1-2)Man(a1-3)[Neu5Ac(a2-3)Gal(b1-4)GlcNAc(b1-2)Man(a1-6)]Man(b1-4)GlcNAc(b1-4)GlcNAc
# In short: as §1
# [41] = biological target: Neu5Ac(a2-6)Gal(b1-4)GlcNAc(b1-3)Gal(b1-3)GlcNAc
# In short: as §1
# [42] = biological target: Neu5Ac(a2-6)GlcNAc(b1-4)GlcNAc(b1-4)GlcNAc
# In short: as §1
# [43] = biological target: Neu5Ac(a2-8)Neu5Ac(a2-3)[GalNAc(b1-4)]Gal(b1-4)Glc
# In short: as §1
binder,measurement,setting,value
B1,glycan array binding signal (z-score),[1],-0.155
same,glycan array binding signal (z-score),[2],-0.175
same,glycan array binding signal (z-score),[3],4.34
same,glycan array binding signal (z-score),[4],2.19
same,glycan array binding signal (z-score),[5],4.98
same,glycan array binding signal (z-score),[6],0.012
same,glycan array binding signal (z-score),[7],6.46
same,glycan array binding signal (z-score),[8],-0.406
same,glycan array binding signal (z-score),[9],-0.202
same,glycan array binding signal (z-score),[10],0.248
same,glycan array binding signal (z-score),[11],-0.199
same,glycan array binding signal (z-score),[12],-0.248
same,glycan array binding signal (z-score),[13],-0.061
same,glycan array binding signal (z-score),Gal(a1-3)Gal(b1-4)Glc,-0.143
same,glycan array binding signal (z-score),Gal(a1-4)Gal(b1-4)Glc,-0.134
same,glycan array binding signal (z-score),[14],-0.076
same,glycan array binding signal (z-score),[15],-0.007
same,glycan array binding signal (z-score),[16],-0.337
same,glycan array binding signal (z-score),[17],-0.334
same,glycan array binding signal (z-score),[18],-0.148
same,glycan array binding signal (z-score),[19],2.39
same,glycan array binding signal (z-score),[20],2.24
same,glycan array binding signal (z-score),[21],-0.118
same,glycan array binding signal (z-score),Gal3S4S(b1-4)GlcNAc,-0.23
same,glycan array binding signal (z-score),[22],-0.341
same,glycan array binding signal (z-score),[23],-0.186
same,glycan array binding signal (z-score),GalNAc(b1-4)GlcNAc,3.38
same,glycan array binding signal (z-score),[24],2.46
same,glycan array binding signal (z-score),[25],8.25
same,glycan array binding signal (z-score),GalNAc(b1-4)GlcNAc6S,3.05
same,glycan array binding signal (z-score),GlcA(b1-6)Gal,-0.111
same,glycan array binding signal (z-score),[26],-0.15
same,glycan array binding signal (z-score),[27],-0.229
same,glycan array binding signal (z-score),[28],-0.192
same,glycan array binding signal (z-score),[29],-0.255
same,glycan array binding signal (z-score),[30],-0.375
same,glycan array binding signal (z-score),[31],-0.101
same,glycan array binding signal (z-score),[32],-0.24
same,glycan array binding signal (z-score),GlcNAc(b1-4)GlcNAc,-0.142
same,glycan array binding signal (z-score),[33],-0.139
same,glycan array binding signal (z-score),[34],-0.156
same,glycan array binding signal (z-score),[35],-0.241
same,glycan array binding signal (z-score),[36],0.783
same,glycan array binding signal (z-score),[37],3.51
same,glycan array binding signal (z-score),[38],-0.056
same,glycan array binding signal (z-score),[39],-0.22
same,glycan array binding signal (z-score),[40],-0.178
same,glycan array binding signal (z-score),[41],-0.207
same,glycan array binding signal (z-score),[42],-0.288
same,glycan array binding signal (z-score),[43],-0.232
